KB-V1 cytotox: kills drug-selected multidrug resistant KB-V1 cells. AID 1347076. Potency, µM (doses to about 46.1 µM), actives largely listed as cytotoxic. KB-V1 MDR cells viability, CellTiter-Glo, 72 h. actives 3.4% (n = 400,000); also: % is scaled to controls: 0 for no effect and ±100 for the full control effect; nearly all actives have a fitted effect of over 60% in size
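KB-V1, DMEM (no phenol red) + 10% FBS; cpd pin-transferred, titration series; 72 h, 37 degrees C; CellTiter-Glo, luminescence. Data normalized, curve-fit.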
ELG1 DNA repair: blocks ELG1-dependent DNA repair in HEK293T cells | HEK293T ELG1-luciferase reporter, luminescence, 16 h; DNA damage induced by 5-fluorouridine | Potency, µM (titrated, usually from 46.1 µM), for the others: at the top dose activity change, negative = inhibition, hits mostly inhibitors | actives 2.3% (n = 330,000) | AID 504467; also: % is scaled to controls: 0 for no effect and ±100 for the full control effect; nearly all actives have a fitted effect of over 55% in size
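Overnight (16 hr) co-exposure of 2,000 cells/well to 5-fluorouridine and compound at 37 °C preceded detection. Luciferase was quantified via ONE-Glo luminescence; loss of signal denotes inhibition.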
KB-3-1 tox: KB-3-1 parental cell cytotoxicity; KB-3-1 viability, CellTiter-Glo ATP luminescence, 72 h; Potency, µM (highest dose often 46.1 µM), actives largely listed as cytotoxic; actives 1.4% (n = 400,000); also: % is scaled to controls: 0 for no effect and ±100 for the full control effect; nearly all actives have a fitted effect of over 60% in size
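Parental KB-3-1 adenocarcinoma cells in phenol-red-free DMEM with 10% FBS were pin-treated with compounds at several concentrations, incubated 72 h at 37 °C, and viability read by CellTiter-Glo luminescence; concentration-effect curves were fitted after normalization.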
SW480 rereplic: DNA re-replication induction in SW480 cells. SW480 DNA re-replication, Hoechst DNA content imaging, 48 h. Potency, µM (series often up to 46.1 µM), for the others: top-dose re-replication activation, actives largely listed as activators. actives 1.8% (n = 340,000). AID 624297; also: % of control where 0% means no effect; nearly all actives have a fitted effect of over 55% in size
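First, 250 cells per well were seeded. Next, compound or vehicle (23 nL) was pinned in, plates sat 48 hr at 37 C. Finally Hoechst was added for 40 min before fluorescence scanning.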
MCF10A rerep: DNA re-replication induction in MCF 10a cells | actives 2.9% (n = 350,000) | MCF 10A DNA re-replication, Hoechst nuclear intensity, 48 h | Potency, µM (titrated, usually from 46.1 µM), inactives show at the top dose activity, positive = re-replication, usual class: activators; also: % of control where 0% means no effect; nearly all actives have a fitted effect of over 50% in size
Active calls of the source: *; i = inactive; ? = inconclusive; . = no result shown; ! = not confirmed by another sample. A selection: hits, their analogues and other compounds. The true share with any hit is near 8.1%. Calls follow the shape of the dose curve; as a rule, active = well fitted curve in the direction sought with a large enough effect; inconclusive = small, poorly fitted or top-dose-only effect, or another doubt; inactive = no such curve, though single readings can be large; an effect the other way counts as inactive or inconclusive. Potency is read from the fitted curve at half-maximal effect.

SMILES	KB-V1 cytotox	ELG1 DNA repair	KB-3-1 tox	SW480 rereplic	MCF10A rerep
O=C(C1CCC(=O)N(C2CC2)C1)N1CCC(Oc2ccccc2F)CC1 (stereo not given)	i	1%	i	2%	-26%
CN(C)c1oc(-c2ccco2)nc1S(=O)(=O)c1ccc(Br)cc1	4.6µM*	0%	i	-2%	5%
COc1cc(/C=C2\COC/C(=C\c3ccc(O)c(OC)c3)C2=O)ccc1O	i	?	i	7.3µM*	5.8µM*
Cc1ccccc1NC(=O)c1c(C)oc2ccc(O)c(CN3CCCC3)c12	i	.	i	.	.
O=C(CN1CCC(n2nnc3cc(F)ccc32)CC1)NCc1ccco1	i	-16%	i	1%	3%
C/C(=N\NC(=O)CNC(=O)c1ccc(F)cc1)c1ccco1	?	14%	i	-1%	0%
CCc1nc2ccc(C(=O)NCc3ccccc3OC)cn2c1N(C)Cc1ccc(N(C)C)cc1	i	.	i	.	.
O=C(c1ccc2ccccc2c1)C1CCCN(S(=O)(=O)c2cccnc2)C1 (stereo not given)	16µM*	?	i	4%	16%
CC1CCCN(S(=O)(=O)c2cccc([N+](=O)[O-])c2)C1 (stereo not given)	i	0%	i	0%	-9%
Cc1c(C(=O)O)sc2nc(/C=C/c3cccc(O)c3)[nH]c(=O)c12	i	1%	i	?	7.3µM*
COc1ccc2c(c1)C(C)=CC(C)(C)N2S(=O)(=O)c1ccc(Br)cc1	3.3µM*	7%	4.1µM*	18µM*	?
O=C(CNC(=O)c1ccc(Br)o1)NCc1ccc(Cl)cc1	i	-1%	i	?	26µM*
CCN(CC)c1ccc2cc(S(=O)(=O)c3ccc(Cl)cc3)c(=O)oc2c1	i	-25%	i	18µM*	?
COc1cc2ncnc(NCCc3ccccc3)c2cc1OC	?	?	?	-1%	3%
NC(=O)C1(N2CCCCC2)CCN(c2nc(-c3ccc(Br)cc3)cs2)CC1	23µM*	?	i	-3%	?
CCc1ccccc1NC(=O)N1CCN(Cc2nc3ccc(C)cc3o2)CC1	i	.	i	.	.
N#CCc1ccc(NC(=O)Nc2cccc(Cl)c2)cc1	15µM*	7%	?	2%	22%
COc1cc2c(OC(C)=O)c3c(c(-c4ccc5c(c4)OCO5)c2cc1OC)C(=O)OC3	?	-16%	3.3µM*!	6%	?
COc1ccc(Nc2cc(C)nc3ncnn23)cc1	i	.	i	22%	?
Cc1ccc(CNC(C)c2ccccc2)s1 (stereo not given)	i	.	i	.	.
Cc1ccccc1-c1nc(SCC(=O)NCc2ccco2)c2c(=O)n(C)c(=O)n(C)c2n1	i	.	?	.	.
COC(=O)c1ccc(NC(=O)CN2CCN(S(=O)(=O)c3ccc(Br)cc3)CC2)cc1	i	15%	i	?	5%
O=C(O)CSc1cc(NS(=O)(=O)c2ccc(Br)cc2)c2ccccc2c1O	?	15µM*	i	?	?
CCOC(=O)c1c(CSc2ccccc2)n(C)c2cc(Br)c(OCC(O)CNC(CO)(CO)CO)cc12 (stereo not given)	i	?	?	?	21µM*
Cn1c(=O)n(C)c2cc(NC(=O)CCl)ccc21	16µM*	?	4.6µM*	?	18µM*
SMILES	KB-V1 cytotox	ELG1 DNA repair	KB-3-1 tox	SW480 rereplic	MCF10A rerep
O=C(NC1=NCCS1)c1cc(-c2ccc(-c3ccccc3)cc2)nc2ccccc12	?	?	i	-8%	20%
CCOc1ccc2nc(NC(=O)c3ccc(S(=O)(=O)N4CCOCC4)cc3)sc2c1	i	-28%	i	1%	-6%
Cc1ccc(S(=O)(=O)N(CCCO)CC(O)CON=C2c3ccccc3-c3ccccc32)cc1 (stereo not given)	?	?	?	?	18µM*
COc1ccc(N2CCN(C(=O)CSc3nc4nc(C)cc(C)n4n3)CC2)cc1	21µM*	0%	i	-5%	-4%
O=C(/C=C/c1ccco1)NC(=S)Nc1nc(-c2ccc(Cl)cc2)cs1	?	21%	?	-2%	21µM*
CN1CCN(c2ncnc3c2ncn3[C@H]2CN(Cc3ccc(-c4ccccc4)cc3)C[C@@H](CO)O2)CC1	i	.	i	.	.
Cc1cc(N2CCOCC2)nc2ccc(NC(=S)NC(C)C)cc12	i	0%	i	-11%	23µM*
CC(C)OC(=O)c1c(NC(=O)c2cccs2)sc2c1CCCC2	i	1%	i	10%	16µM*
Cc1scc(CN2CCN(c3ccccc3F)CC2)c1C	i	.	i	.	.
Oc1ccc(C=NNc2ccccn2)c(O)c1	i	.	?	?	16µM*
Cc1ccccc1NC(=O)/C=C1\SC(=O)NC1=O	?	3%	i	?	23µM*
C=C1C=C(C)n2ncc(C(=O)Nc3ccccc3C(=O)OC)c2N1	i	.	?	.	.
COc1ccc(N2C(=O)C(C)C(Cc3ccc(C)cc3)C2=O)cc1 (stereo not given)	?	19%	i	-1%	?
O=c1[nH]c(C2CCN(S(=O)(=O)c3ccccc3C(F)(F)F)CC2)nc2c1nnn2Cc1ccccc1	i	?	i	0%	?
COc1ccc(OC)c(/C=N/NC(=O)c2[nH]nc3c2CCc2ccccc2-3)c1	i	?	i	?	23µM*
CCOc1ccc2nc(NC(=O)c3nc(SCc4ccccc4F)ncc3Cl)sc2c1	i	.	i	.	.
COc1ccccc1N(C)S(=O)(=O)c1ccc(C(=O)Nc2cc(OC)c(OC)c(OC)c2)cc1	?	.	16µM*	?	?
COc1ccc(C(=O)CC(=O)c2ccccc2)cc1	?	.	i	2.9µM*	2%
Cn1c(-c2ccc3ccccc3n2)nc2cnccc21	10µM*	?	i	-2%	4%
CCc1ccc(OCCCCn2c(CCNC(=O)C3CCCCC3)nc3ccccc32)cc1	i	.	?	.	.
O=C(Nc1ccccc1)Nc1ccc(Br)cc1F	i	?	i	-6%	3%
O=C(Nc1ccc2c(c1)OCO2)c1ccc(Cl)c(S(=O)(=O)N2CCOCC2)c1	.	-5%	.	-4%	-3%
COc1ccc(-n2c(-c3ccccc3)c[n+]3c2CCC3)cc1	i	?	4.1µM*	2%	0%
C=CCOc1ccccc1CN(C(=O)CCl)c1ccc2c(c1)OCO2	?	-1%	?	5.2µM*	?
